Screening data from PubChem.
Shown are actives, neighbours in structure and some others; about 10% of the full set was active somewhere.
BAZ2B block = BAZ2B (human) inhibition; Potency, µM (titrated, usually from 114 µM), without a hit: top-dose activity change, negative = inhibition, usual class: inhibitors; AlphaScreen BAZ2B-H3K14Ac peptide displacement; 4.4% of 360,000 active; further: potency means the concentration at half of the fitted maximal effect; on the % scale 0 is the no-effect control and ±100 the full control effect; nearly all actives have a fitted effect of over 60% in size
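BAZ2B 50 nM plus b-H3(5-23)K14Ac 50 nM, PBS pH 7.4/0.01% Tween-20, 30 min RT; compound added (max 110 uM), 30 min RT; streptavidin donor/Ni-chelate acceptor beads 10 ug/mL final, 20 min dark; AlphaScreen read.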
CtBP-E1A inh = inhibitors of CtBP/E1A interaction; AlphaScreen GST-E1A/His-CtBP binding, 1536-well; active compounds read low; activity change, % (test concentration not listed); 0.49% of 340,000 active; AID 651724; in the data active means activity change below about -65%; inconclusive means mostly about -30% to -63%; further: on the % scale 0 is the no-effect control and ±100 the full control effect
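Protein mix (5X: 125 nM each GST-E1A, His-CtBP) was incubated with pinned compound 2 h at 37 deg C in dark, in 50 mM Tris pH 8.0 buffer with 300 mM NaCl. Glutathione donor and nickel acceptor beads followed; AlphaScreen signal read after 1 h.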
JMJD2A Tudor = JMJD2A Tudor domain (human) inhibition; 4.4% of 390,000 active; O75164; AlphaScreen JMJD2A-Tudor / H3K4me3 peptide binding; AID 504339; Potency, µM (top dose mostly 114 µM), without a hit: top-dose activity change, negative = inhibition, hits mostly inhibitors; further: potency means the concentration at half of the fitted maximal effect; on the % scale 0 is the no-effect control and ±100 the full control effect; nearly all actives have a fitted effect of over 50% in size
HP1b chromo inh = inhibitors of HP1-beta chromodomain binding to methylated histone tails; P83916; AlphaScreen HP1-beta / biotin-H3K9me3 peptide binding; Potency, µM (highest dose often 114 µM), without a hit: at the highest dose activity change, negative = inhibition, hits mostly inhibitors; 0.56% of 390,000 active; AID 540317; further: potency means the concentration at half of the fitted maximal effect; nearly all actives have a fitted effect of over 70% in size
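HP1-beta protein (50 nM final) preincubated 30 min at room temperature with biotinylated H3(1-18)K9me3 peptide (50 nM) in PBS pH 7.4, 0.01% Tween-20, then compound added for 30 min. AlphaScreen streptavidin donor/nickel chelate acceptor beads (10 ug/mL final), 30 min dark, luminescence read.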
Six1-Eya2 inh = inhibitors of human Six1/Eya2 interaction. AlphaScreen GST-Six1/His-Eya2 binding, biochemical; active compounds read low. AID 651725. 0.56% of 360,000 active. activity change, % (concentration not given with the values); in the data active means activity change below about -65%; inconclusive means mostly about -30% to -63%; further: on the % scale 0 is the no-effect control and ±100 the full control effect
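AlphaScreen with GST-Six1 and His-Eya2 (5X mix: 250 nM and 500 nM), glutathione donor and nickel acceptor beads; buffer 50 mM Tris pH 8.0, 300 mM NaCl, 1 mM TCEP; 1 h at 37 C in the dark.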
G9a inh = inhibitors of human histone lysine methyltransferase G9a; G9a H3K9 monomethylation, AlphaScreen, 2 h; 8.8% of 350,000 active; Potency, µM (highest dose often 102 µM), for the others: at the highest dose activity, negative = inhibition, most hits filed as inhibitors; AID 504332; further: potency means the concentration at half of the fitted maximal effect; on the % scale 0 is the no-effect control and ±100 the full control effect; nearly all actives have a fitted effect of over 75% in size
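AlphaScreen read-out: biotin-H3K9 peptide (500 nM) methylation by 20 nM enzyme with 20 uM SAM, 2 h at room temperature after 15 min compound preincubation; anti-monomethyl H3K9 antibody plus donor/acceptor beads, 10 min dark.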
The depositor's hits bear a star; ? = inconclusive; · = no result shown; ! = not active in a repeat; [ ] = remark or other dose. Unless noted, the call rests on the fitted dose curve; in most records, active means well fitted inhibition curve with a large enough effect; inconclusive means small, poorly fitted or top-dose-only effect; inactive means no such curve, though single readings can be large or run the other way.

SMILES | BAZ2B block | CtBP-E1A inh | JMJD2A Tudor | HP1b chromo inh | Six1-Eya2 inh | G9a inh
CC[n+]1c(C)sc2cc(OC)ccc21 | -18.4% | -13.7 | -10.0% | 28.1% | -8.8 | 25.1µM*
COc1cccc(-c2nc(CS(=O)(=O)CC(=O)Nc3c(C)cc(C)cc3C)c(C)o2)c1 | ? | · | -12.5% | 24.7% | · | -18.2%[59 µM]
O=C(CSc1ncn(-c2ccccc2)n1)Nc1ccc2c(c1)OCCO2 | -3.3% | 7.8 | -19.2% | 16.5% | -0.4 | ?
CCN(CC)C(=O)CC(c1ccc(N(C)C)cc1)c1c(OC)cc(OC)c2c(-c3ccccc3)cc(=O)oc12 (centres undefined) | 20µM* | ? | 31.6µM* | ? | ? | -46.3%[12.7 µM]
Cc1cccc(NC(=O)c2sc3nc4c(cc3c2N)CN(C(C)C)CC4)c1 | ? | · | 50.1µM* | -19.2% | · | 14.1µM*
O=C(NCc1cccc(F)c1)c1[nH]c(C(F)(F)F)nc1-c1ccccc1 | · | -12.6 | · | · | -1.1 | ·
O=C(CN1CCOCCOCCOCC1)Nc1ccccc1 | 2.0% | 8.9 | -8.4% | 33.2% | 4.8 | ?
COc1ccc(OCC(=O)Nc2nc3c(s2)CCCC3)cc1 | ? | · | ? | -3.7% | -11.1 | 50.1µM*
C=CCn1c(COC)nnc1SCC(=O)c1ccc(F)cc1 | 25.7% | 0.7 | 39.8µM* | -40.6% | -0.7 | 3.55µM*
O=S(=O)(c1cccc(C(F)(F)F)c1)n1c(/C=C/c2ccccc2)nc2ccccc21 | 6.3% | · | -9.5% | 23.0% | · | 3.3%[59 µM]
O=C(CCCN1C(=O)/C(=C/c2ccccc2)SC1=S)N1CCOCC1 | 39.8µM* | 23.6 | -35.9% | ? | -2.9 | 79.4µM*
O=C(CCS(=O)(=O)Cc1ccccc1)Nc1nncs1 | 3.3% | 0.0 | -1.4% | 9.7% | -6.4 | 44.7µM*
COc1cccc(-c2nc(S(=O)(=O)c3ccc(C)cc3)c(N3CCCCCC3)o2)c1 | ? | · | -22.3% | -15.3% | · | -41.1%[59 µM]
CCN(c1cc(C)cc(C)c1)S(=O)(=O)c1nnc(NC(=O)c2ccccc2C)s1 | -6.4% | · | -15.1% | 21.1% | · | -24.5%[59 µM]
Cc1ccc(S(=O)(=O)Cc2cc(F)c([N+](=O)[O-])cc2[N+](=O)[O-])cc1 | 56.2µM* | -0.3 | -33.3% | 19.4% | 4.3 | 50.1µM*
CCc1ccc(C2C(C#N)=C(N)Oc3cc(N)ccc32)cc1 (centres undefined) | ? | 11.6 | -18.6% | 43.6% | 15.5 | ?
OC(COc1ccccc1)CN1CCCC1 (centres undefined) | 79.4µM* | 4.4 | 56.2µM* | 0.5% | 10.6 | -28.7%
Cc1onc(C(=O)Nc2sc3c(c2C#N)CCCC3)c1[N+](=O)[O-] | -64.8% | · | -20.0% | -7.5% | 0.8 | 44.7µM*
Cc1cc(C)cc(OCCCn2ccnc2)c1 | ? | -7.5 | -26.9% | 26.9% | -2.4 | ·
Cc1ccc(C)c(NC(=O)COC(=O)COc2cccc3c2OC(C)(C)C3)c1 | 11.6% | 2.1 | 2.1% | 13.2% | 11.2 | ?
Cc1c(Cc2ccc3c(c2)OCO3)sc(NC(=O)c2ccccc2)c1C(N)=O | -0.1% | 5.3 | -14.1% | 10.9% | 3.3 | 31.6µM*
CC1=NN(C(N)=S)C(=O)C1N=Nc1c(Cl)cc([N+](=O)[O-])cc1Cl (centres undefined) | 39.8µM* | · | 28.2µM* | ? | ? | 25.1µM*
OCCNc1nc(Nc2ccc(Br)cc2)nc2ccccc12 | -16.8% | -6.6 | -23.4% | 28.5% | -1.4 | 50.1µM*
O=C(COC(=O)c1ccccn1)c1ccc(Br)cc1 | 25.1µM* | ? | 28.2µM* | 18.0% | ? | 50.1µM*
C#CCN(C[C@@H]1[C@@H](OC(=O)NCC2CCCCC2)[C@@H](OC(=O)NCC2CCCCC2)Cn2c(=O)n(CCCCCC)c(=O)n21)S(=O)(=O)c1ccc(C)cc1 | · | 3.8 | · | · | 4.0 | ·
c1cc2nc(C34CC5CC(CC(C5)C3)C4)[nH]c2cn1 | 50.1µM* | 6.1 | 22.4µM* | ? | -1.8 | 14.1µM*
O=C(Cc1ccccc1)Nc1nc(=O)c2ccccc2s1 | -24.1%[57.1 µM] | 7.4 | 11.6%[11.4 µM] | 50.8% | 23.5 | 25.1µM*
CCOC(=O)CN(Cc1ccccc1)C(C(=O)NC1CCCCC1)c1ccc(OC)cc1 (centres undefined) | 2.2% | · | -19.8% | -7.5% | · | -0.3%[59 µM]
